From PubChem BioAssay (Tox21)
Several values for one entry are separate records, joined by “and”; a condition that tells them apart may be missing. Equal entries are not always repeated. Inconclusive results are not listed. Where a call stands in place of a potency, no number is given. Some structures have more than one record in an assay (separate samples or runs), and their calls can disagree. Activity calls are given as the source filed them. Unless noted, the call rests on the fitted dose curve; in most records, active means well fitted curve in the direction sought with a large enough effect in the repeat runs; inconclusive means weak or mixed curves; inactive means no such curve, though single readings can be large; an effect the other way counts as inactive or inconclusive.

Experiments:
[1] = biological target: Acetylcholinesterase (Homo sapiens) (UniProt P22303); assay: Acetylcholinesterase (AChE) small molecule antagonists: enzyme-based qHTS assay (AID 1347397; calls by dose curve; further: nearly all actives have a fitted effect of over 55% in size; further: potency means the concentration at half of the fitted maximal effect); conditions: Potency: AChE enzyme activity inhibition
Sequence of Acetylcholinesterase (Homo sapiens) (P22303 whole entry, looked up): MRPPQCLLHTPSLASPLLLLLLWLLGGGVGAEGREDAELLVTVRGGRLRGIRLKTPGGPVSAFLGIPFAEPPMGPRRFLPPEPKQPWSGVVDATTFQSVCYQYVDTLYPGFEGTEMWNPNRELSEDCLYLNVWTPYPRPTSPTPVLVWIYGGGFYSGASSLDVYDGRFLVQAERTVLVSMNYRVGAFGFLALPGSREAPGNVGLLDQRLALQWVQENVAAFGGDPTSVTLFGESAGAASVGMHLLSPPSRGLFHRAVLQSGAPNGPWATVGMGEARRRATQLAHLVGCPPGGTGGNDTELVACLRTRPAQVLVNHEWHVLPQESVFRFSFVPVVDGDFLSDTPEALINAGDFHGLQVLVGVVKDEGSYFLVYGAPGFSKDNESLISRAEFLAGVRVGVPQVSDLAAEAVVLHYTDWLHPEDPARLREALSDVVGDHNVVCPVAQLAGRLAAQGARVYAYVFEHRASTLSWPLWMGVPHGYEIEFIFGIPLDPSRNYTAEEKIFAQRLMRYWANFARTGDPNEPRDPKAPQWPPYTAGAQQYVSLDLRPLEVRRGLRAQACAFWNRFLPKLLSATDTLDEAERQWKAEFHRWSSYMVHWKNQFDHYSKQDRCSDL
Method in brief: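 Tox21 library chemicals are tested in qHTS format against recombinant human AChE. The enzyme, dispensed at 50 mU/mL, sits with compound for 30 min at room temperature. A DTNB–acetylthiocholine cocktail follows, and colour is read after 10 min.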

[2] = biological target: Acetylcholinesterase (Homo sapiens) (UniProt P22303); assay: Acetylcholinesterase (AChE) small molecule antagonists: fluorescence cell-based qHTS assay (AID 1347398; calls by dose curve; further: nearly all actives have a fitted effect of over 50% in size; further: potency means the concentration at half of the fitted maximal effect); conditions: Potency: AChE activity
Method in brief: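 Cellular AChE inhibition: SH-SY5Y cells treated with test chemical for 30 min at 37 C, then acetylthiocholine hydrolysis followed over 40 min at room temperature via thiocholine-reactive Thiolite Green fluorescence (490/520 nm).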

[3] = biological target: Cytochrome P450 2C9 (Homo sapiens) (UniProt P11712); assay: Cytochrome P450 Family 2 Subfamily C Member 9 (CYP2C9) small molecule antagonists: luciferase reporter qHTS assay (AID 1671198); further: nearly all actives have a fitted effect of over 50% in size; further: potency means the concentration at half of the fitted maximal effect
Sequence of Cytochrome P450 2C9 (Homo sapiens) (P11712 whole entry, looked up): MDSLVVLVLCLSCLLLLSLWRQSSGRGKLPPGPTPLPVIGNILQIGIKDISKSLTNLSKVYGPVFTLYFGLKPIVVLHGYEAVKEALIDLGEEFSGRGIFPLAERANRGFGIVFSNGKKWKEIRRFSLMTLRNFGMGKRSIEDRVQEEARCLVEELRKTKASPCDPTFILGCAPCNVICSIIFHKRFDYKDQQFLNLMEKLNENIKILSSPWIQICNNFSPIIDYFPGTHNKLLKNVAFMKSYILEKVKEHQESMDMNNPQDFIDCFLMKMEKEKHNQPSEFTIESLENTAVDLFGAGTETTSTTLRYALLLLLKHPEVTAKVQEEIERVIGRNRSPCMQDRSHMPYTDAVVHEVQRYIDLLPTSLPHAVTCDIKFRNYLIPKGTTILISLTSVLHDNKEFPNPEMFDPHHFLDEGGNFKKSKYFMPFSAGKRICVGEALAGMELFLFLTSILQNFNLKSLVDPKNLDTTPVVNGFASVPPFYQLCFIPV
Method in brief: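 CYP2C9 activity was measured with a P450-Glo proluciferin substrate. Enzyme–substrate mix was held with compound for 10 min at room temperature, then NADPH regeneration solution was added for 1 h at 37C. Luciferin product was read as luminescence.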

[4] = biological target: Cytochrome P450 1A2 (Homo sapiens) (UniProt P05177); assay: Cytochrome P450 Family 1 Subfamily A Member 2 (CYP1A2) small molecule antagonists: luciferase reporter qHTS assay (AID 1671199); further: nearly all actives have a fitted effect of over 50% in size; further: potency means the concentration at half of the fitted maximal effect
Sequence of Cytochrome P450 1A2 (Homo sapiens) (P05177 whole entry, looked up): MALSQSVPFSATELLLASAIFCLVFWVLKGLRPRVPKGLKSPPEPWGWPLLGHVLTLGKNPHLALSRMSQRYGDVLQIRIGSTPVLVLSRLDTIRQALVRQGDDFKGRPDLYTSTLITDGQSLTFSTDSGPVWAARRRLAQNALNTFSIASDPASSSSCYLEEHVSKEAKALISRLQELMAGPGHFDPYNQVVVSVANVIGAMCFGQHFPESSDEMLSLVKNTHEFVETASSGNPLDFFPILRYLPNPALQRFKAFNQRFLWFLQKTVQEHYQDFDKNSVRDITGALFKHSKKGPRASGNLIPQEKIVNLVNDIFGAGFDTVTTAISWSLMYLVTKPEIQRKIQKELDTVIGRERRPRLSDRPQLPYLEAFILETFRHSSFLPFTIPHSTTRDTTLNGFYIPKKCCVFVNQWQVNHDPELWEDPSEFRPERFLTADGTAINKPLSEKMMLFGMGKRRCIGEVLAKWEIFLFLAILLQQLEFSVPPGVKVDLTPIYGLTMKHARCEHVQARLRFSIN
Method in brief: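 Steps: enzyme-substrate mix dispensed; test compounds and furafylline control pinned in; 10 min room temperature; NADPH regeneration solution added, 1 h; reaction stopped with luciferin detection reagent; luminescence read after 20 min.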

[5] = biological target: Voltage-gated inwardly rectifying potassium channel KCNH2 (Homo sapiens) (UniProt Q12809); assay: Human Ether-a-go-go-Related Gene (hERG) channel small molecule antagonists: fluorescence cell-based qHTS assay (AID 1671200); further: nearly all actives have a fitted effect of over 50% in size; further: potency means the concentration at half of the fitted maximal effect
Sequence of Voltage-gated inwardly rectifying potassium channel KCNH2 (Homo sapiens) (Q12809 whole entry, looked up): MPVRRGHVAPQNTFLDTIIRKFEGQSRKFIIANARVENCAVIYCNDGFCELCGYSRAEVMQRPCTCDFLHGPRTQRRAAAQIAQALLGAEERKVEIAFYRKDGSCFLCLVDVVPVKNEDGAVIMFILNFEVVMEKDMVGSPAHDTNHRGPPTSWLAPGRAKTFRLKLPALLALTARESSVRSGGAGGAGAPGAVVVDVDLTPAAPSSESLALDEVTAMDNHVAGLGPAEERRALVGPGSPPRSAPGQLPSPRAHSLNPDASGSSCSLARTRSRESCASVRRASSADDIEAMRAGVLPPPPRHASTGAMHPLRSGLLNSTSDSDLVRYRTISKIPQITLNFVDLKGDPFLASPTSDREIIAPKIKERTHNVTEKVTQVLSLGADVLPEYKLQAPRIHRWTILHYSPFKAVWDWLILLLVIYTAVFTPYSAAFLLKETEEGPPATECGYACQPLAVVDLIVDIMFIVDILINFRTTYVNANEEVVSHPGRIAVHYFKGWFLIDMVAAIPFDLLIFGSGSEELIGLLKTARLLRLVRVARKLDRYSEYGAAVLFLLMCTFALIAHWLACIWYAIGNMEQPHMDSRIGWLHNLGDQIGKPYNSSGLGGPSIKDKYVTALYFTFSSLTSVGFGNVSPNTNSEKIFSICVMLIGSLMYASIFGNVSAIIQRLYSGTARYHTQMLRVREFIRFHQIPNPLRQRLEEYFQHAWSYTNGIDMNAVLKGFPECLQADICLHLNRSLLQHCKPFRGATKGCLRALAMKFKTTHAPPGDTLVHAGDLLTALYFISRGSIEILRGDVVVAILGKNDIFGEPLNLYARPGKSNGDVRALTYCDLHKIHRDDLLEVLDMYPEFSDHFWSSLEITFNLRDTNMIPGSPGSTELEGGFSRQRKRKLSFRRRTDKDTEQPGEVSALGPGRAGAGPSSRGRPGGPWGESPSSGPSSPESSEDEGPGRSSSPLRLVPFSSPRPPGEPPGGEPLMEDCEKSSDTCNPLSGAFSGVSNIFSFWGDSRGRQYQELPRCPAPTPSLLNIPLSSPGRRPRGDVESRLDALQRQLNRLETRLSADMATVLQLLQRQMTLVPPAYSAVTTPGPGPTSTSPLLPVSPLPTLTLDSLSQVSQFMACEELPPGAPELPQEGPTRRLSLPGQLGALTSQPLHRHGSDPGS
Method in brief: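 Channel function was assessed by thallium flux. Cells seeded the previous day and kept at 37 C took up FluxOR II dye over 1 h in the dark at room temperature, then sat another 10 min before stimulation.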

[6] = biological target: Cytochrome P450 3A4 (Homo sapiens) (UniProt P08684); assay: Cytochrome P450 Family 3 Subfamily A Member 4 (CYP3A4) small molecule antagonists: luciferase reporter qHTS assay (AID 1671201); further: nearly all actives have a fitted effect of over 50% in size; further: potency means the concentration at half of the fitted maximal effect
Sequence of Cytochrome P450 3A4 (Homo sapiens) (P08684 whole entry, looked up): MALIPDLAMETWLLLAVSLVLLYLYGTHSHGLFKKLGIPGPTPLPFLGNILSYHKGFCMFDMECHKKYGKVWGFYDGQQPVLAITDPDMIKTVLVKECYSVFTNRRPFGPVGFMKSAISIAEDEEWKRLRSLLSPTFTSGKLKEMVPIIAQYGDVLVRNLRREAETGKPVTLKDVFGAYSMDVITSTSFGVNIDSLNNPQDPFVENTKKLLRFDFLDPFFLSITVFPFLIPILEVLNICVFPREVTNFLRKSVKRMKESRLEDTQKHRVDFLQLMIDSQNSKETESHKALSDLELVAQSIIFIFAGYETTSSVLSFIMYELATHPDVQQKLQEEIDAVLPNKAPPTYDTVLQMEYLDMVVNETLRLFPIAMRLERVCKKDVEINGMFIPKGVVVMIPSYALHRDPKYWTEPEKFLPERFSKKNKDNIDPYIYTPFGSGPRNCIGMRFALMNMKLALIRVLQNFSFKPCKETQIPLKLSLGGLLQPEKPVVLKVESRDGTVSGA
Method in brief: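 Compounds in DMSO were pin-transferred onto CYP3A4 enzyme-substrate mix and held 10 min at room temperature. NADPH regenerating solution started the reaction for 1 h; luciferin detection reagent stopped it, and luminescence was read after 20 min.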

[7] = biological target: Acetylcholinesterase (Homo sapiens) (UniProt P22303); assay: Acetylcholinesterase (AChE) small molecule antagonists: enzyme-based qHTS assay with human liver microsomes (AID 1347399; calls by dose curve; further: nearly all actives have a fitted effect of over 60% in size); conditions: Potency: qHTS inhibition
Method in brief: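 Recombinant human AChE (50 mU/mL in the enzyme mix) and human liver microsomes (0.25 mg/mL final) were preincubated with compound and NADPH (0.25 mg/mL final) for 30 min at 37 C. Acetylthiocholine/DTNB was then added; thiocholine was read colorimetrically after 10 min at room temperature.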

[8] = biological target: Cytochrome P450 2D6 (Homo sapiens) (UniProt P10635); assay: Cytochrome P450 Family 2 Subfamily D Member 6 (CYP2D6) small molecule antagonists: luciferase reporter qHTS assay (AID 1671196); further: nearly all actives have a fitted effect of over 50% in size; further: potency means the concentration at half of the fitted maximal effect
Sequence of Cytochrome P450 2D6 (Homo sapiens) (P10635 whole entry, looked up): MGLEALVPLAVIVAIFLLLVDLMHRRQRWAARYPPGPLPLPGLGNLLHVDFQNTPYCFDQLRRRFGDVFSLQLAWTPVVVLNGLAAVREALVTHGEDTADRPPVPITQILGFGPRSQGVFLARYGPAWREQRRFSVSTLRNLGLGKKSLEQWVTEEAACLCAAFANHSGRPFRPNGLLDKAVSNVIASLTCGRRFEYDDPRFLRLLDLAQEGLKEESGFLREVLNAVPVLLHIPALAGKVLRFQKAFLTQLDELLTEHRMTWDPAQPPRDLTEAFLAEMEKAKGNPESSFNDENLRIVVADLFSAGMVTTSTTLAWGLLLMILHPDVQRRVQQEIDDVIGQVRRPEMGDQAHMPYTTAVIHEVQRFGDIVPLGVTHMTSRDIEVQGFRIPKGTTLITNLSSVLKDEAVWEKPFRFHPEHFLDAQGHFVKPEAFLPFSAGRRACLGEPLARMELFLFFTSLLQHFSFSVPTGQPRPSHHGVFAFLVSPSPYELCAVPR
Method in brief: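 Test chemicals meet CYP2D6 plus proluciferin substrate (10 min, RT); NADPH regenerating solution then drives turnover for 1 h. Detection reagent halts the reaction; luminescence measured after 20 min.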

[9] = biological target: Cytochrome P450 2C19 (Homo sapiens) (UniProt P33261); assay: Cytochrome P450 Family 2 Subfamily C Member 19 (CYP2C19) small molecule antagonists: luciferase reporter qHTS assay (AID 1671197); further: nearly all actives have a fitted effect of over 65% in size; further: potency means the concentration at half of the fitted maximal effect
Sequence of Cytochrome P450 2C19 (Homo sapiens) (P33261 whole entry, looked up): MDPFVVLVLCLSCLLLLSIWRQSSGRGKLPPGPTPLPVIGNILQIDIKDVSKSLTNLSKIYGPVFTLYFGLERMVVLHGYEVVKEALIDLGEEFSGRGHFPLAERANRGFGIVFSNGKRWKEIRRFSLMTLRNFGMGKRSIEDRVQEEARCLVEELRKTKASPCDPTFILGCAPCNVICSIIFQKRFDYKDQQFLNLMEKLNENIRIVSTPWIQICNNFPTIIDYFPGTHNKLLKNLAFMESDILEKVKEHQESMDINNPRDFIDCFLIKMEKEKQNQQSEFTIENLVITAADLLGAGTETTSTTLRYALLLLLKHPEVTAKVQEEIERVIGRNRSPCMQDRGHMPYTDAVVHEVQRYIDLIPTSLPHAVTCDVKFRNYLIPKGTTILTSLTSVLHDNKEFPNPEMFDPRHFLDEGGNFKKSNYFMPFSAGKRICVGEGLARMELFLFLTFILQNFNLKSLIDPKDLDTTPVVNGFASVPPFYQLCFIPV
Method in brief: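 P450-Glo CYP2C19 screening system; proluciferin substrate; DMSO compound stocks; 10 min RT preincubation; NADPH regeneration, 1 h at 37C; luciferin detection reagent, 20 min RT; luminescence as RLU.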

| SMILES | Potency [1] | Potency [2] | Potency [3] | Potency [4] | Potency [5] | Potency [6] | Potency [7] | Potency [8] | Potency [9] |
| --- | --- | --- | --- | --- | --- | --- | --- | --- | --- |
| O=C(CBr)c1ccc(O)cc1 | inactive | inactive | inactive | 31.7 µM (active) | inactive | inactive | – | – | – |
| O=CC(Br)(Br)Br | inactive | – | 14.1 µM (active) | 28.2 µM (active) | inactive | inactive | inactive | inactive | – |
| O=[N+]([O-])c1ccc2ccc3cccc4ccc1c2c34 | inactive | inactive | inactive | 0.224 µM (active) | inactive | inactive | – | 31.7 µM (active) | – |
| CCOP(=S)(OCC)OC(Cl)C(Cl)(Cl)Cl (centres undefined) | 79.6 µM (active) | 31.7 µM (active) | 3.99 µM (active) | 35.6 µM (active) | – | 3.99 µM (active) | – | inactive | 39.9 µM (active) |
| O=C(CCl)C(Cl)Cl | inactive | inactive | 40.3 µM (active) | – | inactive | inactive | – | 40.3 µM (active) | – |
| Oc1ccc2ccc3cccc4ccc1c2c34 | inactive | inactive | 35.6 µM (active) | 0.894 µM (active) | inactive | 31.7 µM (active) | – | inactive | 20 µM (active) |
| c1ccc2c(c1)OCC(C1=NCCN1)O2 (centres undefined) | inactive | inactive | inactive | inactive | inactive | inactive | – | 13.8 µM (active) | inactive |
| CC1CCC(C(C)C)C(OC(=O)c2ccccc2N)C1 (centres undefined) | inactive | inactive | 2.48 µM (active) | 12.4 µM (active) | 43 µM (active) | inactive | – | – | 1.11 µM (active) |
| O=S(=O)(c1ccc(Cl)cc1)c1ccc(Cl)cc1 | inactive | inactive | – | 34 µM (active) | 47.7 µM (active) | – | – | – | 0.161 µM (active) |
| Cc1ccc(OP(=O)(Oc2ccccc2)Oc2ccccc2)cc1 | 20.3 µM (active) | – | 6.42 µM (active) | 11.4 µM (active) | 24.9 µM (active) | inactive | – | inactive | – |
| Clc1ccc(CCC(Cn2ccnc2)Sc2c(Cl)cccc2Cl)cc1 (centres undefined) | – | inactive | 0.0871 µM (active) | 15.5 µM (active) | 7.56 µM (active) | – | inactive | – | 0.0347 µM (active) |
| CS(=O)(=O)c1ccc(C(=O)C2C(=O)CCCC2=O)c([N+](=O)[O-])c1 | – | – | 31.4 µM (active) | 50.3 µM (active) | inactive | inactive | inactive | – | 72.3 µM (active) |
| c1ccc(OCC2CO2)cc1 (centres undefined) | – | – | – | – | inactive | – | – | – | – |
| CCCCCCCCCCCCCCCCCCn1cc[n+](C)c1 | 28.1 µM (active) | – | 50 µM (active) | 56.1 µM (active) | 6.88 µM (active) | 31.5 µM (active) | – | 0.888 µM (active) | 79.2 µM (active) |
| COc1cc(N)c(Cl)cc1C(=O)NC1CN2CCC1CC2 (centres undefined) | – | – | inactive | inactive | – | inactive | – | 13.8 µM (active) | – |
| CN(C)[C@@H]1C(=O)C(C(N)=O)=C(O)[C@@]2(O)C(=O)C3=C(O)c4c(O)ccc(Cl)c4[C@@](C)(O)[C@H]3C[C@@H]12 | – | – | – | – | inactive | – | – | – | – |
| [Hg+2].[I-].[I-] | – | 28.3 µM (active) | 0.564 µM (active) | 3.56 µM (active) | inactive | 2.24 µM (active) | – | 2 µM (active) | 1.42 µM (active) |
| CC(=O)/C=C/c1ccc2c(c1)OCO2 | inactive | – | 8.01 µM (active) | 0.226 µM (active) | inactive | 2.53 µM (active) | inactive | – | – |
| CCCCCCCCCCCCCCCC[n+]1ccccc1 | – | – | – | inactive | – | – | inactive | – | inactive |
| Clc1ccc(COC(Cn2ccnc2)c2ccc(Cl)cc2Cl)cc1 (centres undefined) | – | inactive | – | 1.87 µM (active) and 1.78 µM (active) and 911 nM (active) | – | – | inactive | 663 nM (active) and 224 nM (active) and 490 nM (active) | – |
| O=[N+]([O-])c1cc([N+](=O)[O-])c2ccccc2c1 | inactive | – | inactive | – | inactive | inactive | inactive | – | – |
| CCCCCCCCCCCCCCCC[N+](C)(C)C | – | – | inactive | inactive and 79.6 µM (active) | 16.8 µM (active) and 21.9 µM (active) and 16.9 µM (active) | inactive | – | – | – |
| O=[N+]([O-])O.O=[N+]([O-])O.[Cd] | – | – | – | – | inactive | – | – | – | – |
| Oc1ccc(C(=C(Cl)Cl)c2ccc(O)cc2)cc1 | – | inactive | 5.63 µM (active) | 39.8 µM (active) | – | 11.2 µM (active) | inactive | inactive | 12.6 µM (active) |
| COc1cccc2c1C(=O)c1c(O)c3c(c(O)c1C2=O)C[C@@](O)(C(=O)CO)CC3OC1CC(N2CCOC(OC)C2)C(O)C(C)O1 (some centres undefined) | – | 11 µM (active) | 4.36 µM (active) | inactive | inactive | – | inactive | – | – |
